# Compound activity (PubChem BioAssay)
# The list is not random: actives were taken first. Their share in the collection is about 2.8%.
# HTRA1 inh = inhibitors of human serine peptidase HTRA1; Q92743; recombinant HTRA1, FP-rhodamine activity-based probe, fluorescence polarization; inhibition, % at 5.96 µM; 340,000 tested, 0.5% active; AID 504803; in the data active = inhibition above about 36%;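 also: 0% = enzyme with DMSO and 100% = wells lacking enzyme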
# PAFAH1B2 inh = inhibitors of human PAFAH1B2; P68402; AID 492953; recombinant PAFAH1B2, FP-rhodamine activity probe, fluorescence polarization; inhibition, % at 3.39 µM; 340,000 tested, 1.2% active;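 active = inhibition above the mean of all tested compounds plus 3 SD, cut at about 24% in these data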;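 also: 0% = enzyme with DMSO and 100% = wells lacking PAFAH1B2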
# Target sequence (P68402 whole entry, looked up): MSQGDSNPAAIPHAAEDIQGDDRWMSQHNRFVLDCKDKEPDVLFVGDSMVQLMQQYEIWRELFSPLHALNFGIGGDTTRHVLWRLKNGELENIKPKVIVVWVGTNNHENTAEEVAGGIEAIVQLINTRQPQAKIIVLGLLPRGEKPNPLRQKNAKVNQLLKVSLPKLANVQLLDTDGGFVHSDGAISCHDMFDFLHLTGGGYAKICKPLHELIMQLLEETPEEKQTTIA
# pPAFAH FP inh = pPAFAH (human) enzyme inhibition; Q13093; recombinant pPAFAH, FP-rhodamine probe fluorescence polarization; inhibition, % at 3.39 µM; 330,000 tested, 1.5% active; AID 463082;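 active = inhibition above the mean inhibition across the screen plus 3 SD, cut at about 25% in these data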;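 also: inhibitors block binding of the rhodamine activity-based probe so polarization drops; 0% = enzyme with DMSO and 100% = wells lacking pPAFAH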
# PAFAH2 FP inh = PAFAH2 (human) inhibition; AID 492956; inhibition, % at 3.39 µM; recombinant PAFAH2, FP-rhodamine activity probe, fluorescence polarization; 340,000 tested, 0.99% active;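 active = inhibition above the mean over all tested compounds plus 3 SD, cut at about 30% in these data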;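 also: inhibitors block probe labeling of enzyme so polarization drops; 0% = enzyme with DMSO and 100% = wells lacking PAFAH2 protein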
# PAFAH1B3 FP inh = inhibitors of human PAFAH1B3. Q15102. recombinant PAFAH1B3, FP-rhodamine probe, fluorescence polarization. inhibition, % at 3.39 µM. 340,000 tested, 0.28% active. AID 492972;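 active = inhibition above the screen-wide average of all tested compounds plus 3 SD, cut at about 25% in these data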;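 also: 0% = enzyme with DMSO only and 100% = wells lacking PAFAH1B3 protein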
# DAGLB inhibitor = blocks human DAGLB lipase activity. Q8NCG7. HEK293T DAGLB membrane lysate, EnzChek fluorogenic substrate. inhibition, % at 5.17 µM. 340,000 tested, 0.059% active; in the data active = inhibition above about 34%;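 also: 0% = enzyme with vehicle and 100% = wells lacking enzyme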
# PAFAH2 confirm = PAFAH2 (human) inhibition, confirmed | shares compounds with PAFAH2 FP inh | recombinant PAFAH2, FP-rhodamine activity probe, fluorescence polarization | inhibition, % at 3.39 µM | 2,300 tested, 65% active | AID 493030;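 active = mean inhibition over three repeats above a set limit taken from the earlier primary screen, cut at about 30% in these data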;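 also: inhibitor blocks binding of rhodamine activity probe so polarization falls; 0% = enzyme with DMSO and 100% = wells lacking PAFAH2 protein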
# * = called active by the depositor; x = no result shown.
SMILES,HTRA1 inh,PAFAH1B2 inh,pPAFAH FP inh,PAFAH2 FP inh,PAFAH1B3 FP inh,DAGLB inhibitor,PAFAH2 confirm
O=C(COC(=O)C12CC3CC(CC(O)(C3)C1)C2)Nc1ccc(Br)cc1F,1,0,1,30*,4,-4,13
COc1ccc2oc(C(=O)OCC(=O)NC3CCCC3)c(C)c2c1,-5,-2,8,53*,2,-5,40*
Cc1cc(C)nc(N2CCCC(C(=O)Nc3cccc(Cl)c3)C2)n1 (stereo not given),5,0,3,-9,-7,-2,x
COC(=O)/C=C1\S/C(=N/NC(=O)c2ccccc2)NC1=O,4,2,1,-5,2,-1,x
CCn1c(SCc2c(Cl)cccc2Cl)nnc1-c1nn(-c2ccccc2)ccc1=O,4,0,5,49*,9,-4,26
O=[N+]([O-])c1ccccc1C=NNC(=S)NN=Cc1ccccc1[N+](=O)[O-],10,6,x,-6,9,2,x
Cc1ccc(S(=O)(=O)N2CCCCC2)cc1NC(=O)COC(=O)c1ccc(=O)[nH]c1,3,-4,3,56*,6,0,52*
CCCS(=O)(=O)c1ccc(COC(=O)c2ccc(NC(C)=O)cc2)cc1,-13,-4,-2,30*,9,-1,24
Cc1ccc(/C=N\NC(=O)CNC(=O)C23CC4CC(CC(C4)C2)C3)o1,-5,1,1,-1,4,2,x
COc1ccc(S(=O)(=O)N(CC(=O)NCc2cccnc2)c2ccc(C)cc2)cc1OC,-2,3,7,-10,5,1,x
CCCCN(C(=O)Cc1ccc2c(c1)OCCO2)c1c(N)n(CCC)c(=O)[nH]c1=O,-7,3,1,11,-4,-1,x
O=C1NC(=O)N(Cc2ccccc2F)C1=O,-1,3,1,2,15,-1,x
Cc1c(C)c2c(OCC(=O)Nc3cccnc3)cc3c(c2oc1=O)CCC(C)(C)O3,5,4,20,33*,10,-3,11
O=C(OCc1nnc(-c2ccccc2Br)o1)c1ccco1,8,9,13,53*,-4,4,50*
COc1cc([C@@H]2CC=C(C(=O)O)[C@H](c3ccc(Cl)cc3)N2S(=O)(=O)c2ccc(C)cc2)cc(OC)c1OC,-13,-2,-1,-13,13,6,x
Cc1cc(C(=O)OCC(=O)NC(C)c2ccc(F)cc2)c(C)o1 (stereo not given),-1,4,-8,48*,1,0,34*
CN(C)S(=O)(=O)c1cc(NC(=O)COC(=O)/C=C/c2ccco2)ccc1Cl,-22,-9,7,58*,0,-1,70*
COc1cc(SC)ccc1C(=O)OCC(=O)NC1CCCC1,8,11,21,68*,7,-1,57*
O=C(O/N=C1\CCS(=O)(=O)c2sccc21)c1ccccc1,4,-4,3,73*,6,4,71*
COc1ccc(-n2nc3c(c2NC(=O)c2ccccc2S(=O)(=O)C(F)F)CS(=O)(=O)C3)cc1,-7,1,3,8,9,-3,x
O=C1CC(c2ccc(S(=O)(=O)NCc3ccccc3)cc2)CN1 (stereo not given),0,3,-4,-4,-3,0,x
CC(=O)N/C(=C\c1ccccc1)C(=O)OC(C)C(=O)c1ccccc1 (stereo not given),1,3,-2,1,1,2,x
C=C(C)COc1ccc2c(C)c(C)c(=O)oc2c1OCC(=C)C,-20,3,9,38*,4,-14,40*
CC(=O)NC(Cc1cccc(C)c1)C(=O)NC1CCN(S(=O)(=O)c2ccccc2)CC1 (stereo not given),3,0,-2,-3,1,-2,x
COc1ccc(-n2c(SCC(=O)N(C)C3CCS(=O)(=O)C3)nc3ccc(O)cc3c2=O)cc1OC (stereo not given),0,3,2,1,0,2,x
CCN(CC(=O)NC1CCS(=O)(=O)C1)C(=O)c1ccc(OC)c([N+](=O)[O-])c1 (stereo not given),1,1,1,10,-1,1,x
O=C(OCc1nnc(-c2ccccc2)o1)c1ccc2c(c1)OCCO2,-1,-1,10,75*,-1,-8,60*
CCn1c2ccccc2c2cc(NC(=O)c3coc(=O)c(Br)c3)ccc21,x,x,10,x,x,x,x
